This passage reports binding signal results from article PMC7862700, “An all-to-all approach to the identification of sequence-specific readers for epigenetic DNA modifications on cytosine”.

Holding throughout (assay): DAPPL (digital affinity profiling via proximity ligation, sequencing); 10 mM Tris-HCl pH 7.5, 50 mM NaCl, 1 mM DTT, 4% glycerol, room temperature, 30 min; GST-TFs on glutathione beads, 16-mer random dsDNA library, 0.1% formaldehyde crosslink after washing; high values mean tight binding
The target in one test is T1, FLI1 (Homo sapiens, UniProt Q01543 1-452).
T1 sequence: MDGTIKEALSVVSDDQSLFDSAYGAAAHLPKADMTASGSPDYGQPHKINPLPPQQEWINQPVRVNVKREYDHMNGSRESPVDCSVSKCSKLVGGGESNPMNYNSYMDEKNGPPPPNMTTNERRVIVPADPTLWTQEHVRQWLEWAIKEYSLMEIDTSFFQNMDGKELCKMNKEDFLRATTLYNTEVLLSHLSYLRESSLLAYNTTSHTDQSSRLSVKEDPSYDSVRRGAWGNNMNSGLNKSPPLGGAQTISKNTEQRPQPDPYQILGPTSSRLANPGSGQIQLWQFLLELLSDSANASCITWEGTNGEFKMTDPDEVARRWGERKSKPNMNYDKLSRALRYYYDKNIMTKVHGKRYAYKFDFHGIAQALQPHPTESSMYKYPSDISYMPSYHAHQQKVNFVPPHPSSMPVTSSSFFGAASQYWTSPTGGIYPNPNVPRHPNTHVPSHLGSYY
Particulars: protein: recombinant; tags: N-terminal GST; dsDNA, one strand shown. The gist of the method:
(§1)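 Yeast served to express human transcription factors as GST fusions, which were then captured on glutathione beads and labelled with DNA barcodes. Pooled with a tag-only sample, they were incubated with 200 nmole of a 16-mer random double-stranded DNA library for 30 min at room temperature in Tris/NaCl/DTT/glycerol buffer, washed, crosslinked with 0.1% formaldehyde, ligated by proximity, amplified by PCR and sequenced. Dividing each hexamer's read frequency for a factor by its frequency for the tag-only sample gives the binding signal.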

In another test the target is T2, ELK1 (Homo sapiens, UniProt P19419 1-428).
T2 sequence: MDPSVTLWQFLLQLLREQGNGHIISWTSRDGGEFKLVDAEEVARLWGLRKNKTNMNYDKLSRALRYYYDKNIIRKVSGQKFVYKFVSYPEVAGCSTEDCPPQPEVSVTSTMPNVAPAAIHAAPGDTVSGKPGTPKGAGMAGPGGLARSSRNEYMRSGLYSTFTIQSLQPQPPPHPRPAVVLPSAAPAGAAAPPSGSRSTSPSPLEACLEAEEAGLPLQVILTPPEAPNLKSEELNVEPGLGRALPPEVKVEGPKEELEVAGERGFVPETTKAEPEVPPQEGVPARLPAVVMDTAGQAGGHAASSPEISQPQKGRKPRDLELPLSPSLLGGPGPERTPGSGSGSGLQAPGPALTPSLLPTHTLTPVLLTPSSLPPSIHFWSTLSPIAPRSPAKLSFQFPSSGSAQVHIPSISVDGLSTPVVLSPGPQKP
Particulars: protein: recombinant; tags: N-terminal GST; dsDNA, one strand shown. The method in brief:
as §1

The next test has as its target T3, GABPA (Homo sapiens, UniProt Q06546 1-454).
T3 sequence: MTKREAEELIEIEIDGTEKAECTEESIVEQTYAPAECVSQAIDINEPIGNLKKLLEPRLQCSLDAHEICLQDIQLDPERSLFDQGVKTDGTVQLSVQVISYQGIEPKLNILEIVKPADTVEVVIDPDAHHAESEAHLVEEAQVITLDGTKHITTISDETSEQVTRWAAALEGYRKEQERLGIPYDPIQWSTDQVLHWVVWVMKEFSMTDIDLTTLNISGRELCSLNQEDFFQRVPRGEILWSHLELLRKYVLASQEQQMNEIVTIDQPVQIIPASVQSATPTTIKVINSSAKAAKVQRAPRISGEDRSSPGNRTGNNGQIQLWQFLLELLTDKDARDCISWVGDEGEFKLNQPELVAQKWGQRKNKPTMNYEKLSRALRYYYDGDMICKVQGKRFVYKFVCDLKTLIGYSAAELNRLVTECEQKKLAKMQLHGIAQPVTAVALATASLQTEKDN
Particulars: protein: recombinant; tags: N-terminal GST; dsDNA, one strand shown. The method in brief: as §1

The next test deals with T4, ERG (Homo sapiens, UniProt P11308 1-479).
T4 sequence: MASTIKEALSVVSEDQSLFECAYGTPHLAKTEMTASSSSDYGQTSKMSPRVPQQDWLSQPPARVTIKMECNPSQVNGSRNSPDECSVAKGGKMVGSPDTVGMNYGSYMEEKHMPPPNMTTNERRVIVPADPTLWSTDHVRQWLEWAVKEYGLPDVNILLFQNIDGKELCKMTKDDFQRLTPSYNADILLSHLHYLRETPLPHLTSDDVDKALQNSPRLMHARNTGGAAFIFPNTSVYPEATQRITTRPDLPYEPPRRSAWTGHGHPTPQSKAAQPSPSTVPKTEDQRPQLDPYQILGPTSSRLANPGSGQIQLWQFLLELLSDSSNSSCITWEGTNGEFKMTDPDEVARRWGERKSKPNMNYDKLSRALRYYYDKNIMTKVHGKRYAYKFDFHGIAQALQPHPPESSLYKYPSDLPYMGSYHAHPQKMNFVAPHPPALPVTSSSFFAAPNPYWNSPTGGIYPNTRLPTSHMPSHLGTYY
Particulars: protein: recombinant; tags: N-terminal GST; dsDNA, one strand shown. The gist of the method: as §1

The target of the next test is ELF1 (Homo sapiens, UniProt P32519 1-619). Particulars: protein: recombinant; tags: N-terminal GST; dsDNA, one strand shown. The method in brief: as §1
Chain of ELF1 (P32519 whole entry): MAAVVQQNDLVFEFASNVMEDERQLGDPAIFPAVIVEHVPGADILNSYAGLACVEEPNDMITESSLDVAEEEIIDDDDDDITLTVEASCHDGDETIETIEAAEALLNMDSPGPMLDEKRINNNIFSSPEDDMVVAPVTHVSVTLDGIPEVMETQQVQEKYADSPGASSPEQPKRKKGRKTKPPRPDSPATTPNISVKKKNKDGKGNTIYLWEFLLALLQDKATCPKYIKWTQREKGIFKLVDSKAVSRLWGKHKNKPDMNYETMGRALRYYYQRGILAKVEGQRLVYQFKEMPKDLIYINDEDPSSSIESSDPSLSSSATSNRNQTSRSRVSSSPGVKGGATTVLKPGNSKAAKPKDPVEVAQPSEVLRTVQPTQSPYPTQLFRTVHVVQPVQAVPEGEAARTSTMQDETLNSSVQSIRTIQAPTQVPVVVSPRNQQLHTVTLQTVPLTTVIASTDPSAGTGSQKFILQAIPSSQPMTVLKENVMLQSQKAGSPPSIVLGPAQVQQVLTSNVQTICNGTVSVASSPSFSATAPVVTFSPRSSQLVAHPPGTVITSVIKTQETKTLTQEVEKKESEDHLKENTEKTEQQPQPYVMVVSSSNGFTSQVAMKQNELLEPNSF
The target in the next test is T5, EHF (Homo sapiens, UniProt Q9NZC4 1-300).
T5 sequence: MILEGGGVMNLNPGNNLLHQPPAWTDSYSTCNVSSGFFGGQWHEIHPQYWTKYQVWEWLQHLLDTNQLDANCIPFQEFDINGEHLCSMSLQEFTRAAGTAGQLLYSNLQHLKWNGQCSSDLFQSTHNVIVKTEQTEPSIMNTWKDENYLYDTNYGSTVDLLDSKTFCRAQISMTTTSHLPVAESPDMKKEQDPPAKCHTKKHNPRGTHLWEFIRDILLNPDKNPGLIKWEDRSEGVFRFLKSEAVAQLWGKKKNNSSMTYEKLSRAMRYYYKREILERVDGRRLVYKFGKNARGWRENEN
Particulars: protein: recombinant; tags: N-terminal GST; dsDNA, one strand shown. The method in brief:
as §1

The next test deals with SPI1 (Homo sapiens, UniProt P17947 1-270). Particulars: protein: recombinant; tags: N-terminal GST; dsDNA, one strand shown. The gist of the method: as §1
The target of another test is SPIB (Homo sapiens, UniProt Q01892 1-262). Particulars: protein: recombinant; tags: N-terminal GST; dsDNA, one strand shown. The method in brief: as §1
Chain of SPIB (Q01892 whole entry): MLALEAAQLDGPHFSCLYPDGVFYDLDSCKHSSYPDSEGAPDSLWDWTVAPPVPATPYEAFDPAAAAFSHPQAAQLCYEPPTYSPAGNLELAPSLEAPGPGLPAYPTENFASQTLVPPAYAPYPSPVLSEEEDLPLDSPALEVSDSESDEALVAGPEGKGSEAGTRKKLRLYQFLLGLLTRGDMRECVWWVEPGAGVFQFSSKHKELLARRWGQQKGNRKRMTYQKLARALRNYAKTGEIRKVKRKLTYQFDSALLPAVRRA
A further test has as its target T6, ELK3 (Homo sapiens, UniProt P41970 1-407).
T6 sequence: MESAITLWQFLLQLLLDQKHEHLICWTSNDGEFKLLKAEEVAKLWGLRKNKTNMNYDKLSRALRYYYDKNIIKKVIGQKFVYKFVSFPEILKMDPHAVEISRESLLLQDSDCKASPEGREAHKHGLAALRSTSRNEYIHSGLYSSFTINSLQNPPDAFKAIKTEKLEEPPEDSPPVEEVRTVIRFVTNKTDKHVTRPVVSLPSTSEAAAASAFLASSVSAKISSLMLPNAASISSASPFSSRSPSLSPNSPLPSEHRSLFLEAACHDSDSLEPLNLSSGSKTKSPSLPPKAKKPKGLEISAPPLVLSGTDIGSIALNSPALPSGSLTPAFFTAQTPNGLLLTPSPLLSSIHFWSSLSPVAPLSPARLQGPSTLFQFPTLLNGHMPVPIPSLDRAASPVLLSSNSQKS
Particulars: protein: recombinant; tags: N-terminal GST; dsDNA, one strand shown. The gist of the method:
as §1

Another test addresses T7, FEV (Homo sapiens, UniProt Q99581 1-238).
T7 sequence: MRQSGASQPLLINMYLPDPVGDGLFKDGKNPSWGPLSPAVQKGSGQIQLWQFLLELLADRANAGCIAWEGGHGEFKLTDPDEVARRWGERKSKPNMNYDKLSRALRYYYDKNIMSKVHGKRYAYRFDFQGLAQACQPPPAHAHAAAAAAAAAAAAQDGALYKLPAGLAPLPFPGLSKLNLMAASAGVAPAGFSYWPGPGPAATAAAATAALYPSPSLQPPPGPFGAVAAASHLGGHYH
Particulars: protein: recombinant; tags: N-terminal GST; dsDNA, one strand shown. The gist of the method:
as §1

The target of the next test is ETV5 (Homo sapiens, UniProt P41161 1-510). Particulars: protein: recombinant; tags: N-terminal GST; dsDNA, one strand shown. The gist of the method:
as §1

For the next test, the target named is HSF1 (Homo sapiens, UniProt Q00613 1-529). Particulars: protein: recombinant; tags: N-terminal GST; chain copies: 3; dsDNA, one strand shown. The method in brief:
as §1

Another test concerns the target T8, SPIC (Homo sapiens, UniProt Q8N5J4 1-248).
T8 sequence: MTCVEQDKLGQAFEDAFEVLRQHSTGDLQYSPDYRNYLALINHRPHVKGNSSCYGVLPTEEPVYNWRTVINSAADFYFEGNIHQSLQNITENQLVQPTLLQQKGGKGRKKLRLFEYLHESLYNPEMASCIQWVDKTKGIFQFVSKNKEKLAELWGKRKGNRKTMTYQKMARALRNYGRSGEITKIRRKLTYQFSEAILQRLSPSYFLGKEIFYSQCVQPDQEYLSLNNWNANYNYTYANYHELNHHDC
Particulars: protein: recombinant; tags: N-terminal GST; dsDNA, one strand shown. The method in brief:
as §1

A further test concerns the target ELF4 (Homo sapiens, UniProt Q99607 1-663). Particulars: protein: recombinant; tags: N-terminal GST; dsDNA, one strand shown. The gist of the method:
as §1

The next test has as its target T9, ELK4 (Homo sapiens, UniProt P28324-2 1-405).
T9 sequence: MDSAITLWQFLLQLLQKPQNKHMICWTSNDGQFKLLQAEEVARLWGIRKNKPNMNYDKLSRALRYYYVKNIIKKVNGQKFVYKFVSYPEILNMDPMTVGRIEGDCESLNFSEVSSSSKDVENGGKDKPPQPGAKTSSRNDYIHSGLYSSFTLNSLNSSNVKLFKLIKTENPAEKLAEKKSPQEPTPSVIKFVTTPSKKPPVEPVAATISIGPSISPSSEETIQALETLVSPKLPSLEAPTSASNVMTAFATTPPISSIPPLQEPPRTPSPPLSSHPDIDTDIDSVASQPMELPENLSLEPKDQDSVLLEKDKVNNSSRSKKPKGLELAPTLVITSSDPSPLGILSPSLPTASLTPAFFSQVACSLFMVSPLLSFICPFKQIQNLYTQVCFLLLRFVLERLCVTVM
Particulars: protein: recombinant; tags: N-terminal GST; dsDNA, one strand shown. The method in brief:
as §1

For a further test, the target named is T10, ELF3 (Homo sapiens, UniProt P78545 1-371).
T10 sequence: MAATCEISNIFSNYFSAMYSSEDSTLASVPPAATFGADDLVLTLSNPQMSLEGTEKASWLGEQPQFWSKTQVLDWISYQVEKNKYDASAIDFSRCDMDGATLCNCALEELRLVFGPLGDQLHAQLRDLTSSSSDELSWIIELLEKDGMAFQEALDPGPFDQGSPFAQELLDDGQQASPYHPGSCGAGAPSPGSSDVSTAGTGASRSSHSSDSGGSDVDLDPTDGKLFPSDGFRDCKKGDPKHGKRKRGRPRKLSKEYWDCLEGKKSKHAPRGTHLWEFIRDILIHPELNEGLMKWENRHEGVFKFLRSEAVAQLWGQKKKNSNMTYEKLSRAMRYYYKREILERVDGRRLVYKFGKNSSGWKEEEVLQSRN
Particulars: protein: recombinant; tags: N-terminal GST; dsDNA, one strand shown. The method in brief:
as §1

The target in another test is CRX (Homo sapiens, UniProt O43186 1-299). Particulars: protein: recombinant; tags: N-terminal GST; dsDNA, one strand shown. The gist of the method: as §1
Chain of CRX (O43186 whole entry): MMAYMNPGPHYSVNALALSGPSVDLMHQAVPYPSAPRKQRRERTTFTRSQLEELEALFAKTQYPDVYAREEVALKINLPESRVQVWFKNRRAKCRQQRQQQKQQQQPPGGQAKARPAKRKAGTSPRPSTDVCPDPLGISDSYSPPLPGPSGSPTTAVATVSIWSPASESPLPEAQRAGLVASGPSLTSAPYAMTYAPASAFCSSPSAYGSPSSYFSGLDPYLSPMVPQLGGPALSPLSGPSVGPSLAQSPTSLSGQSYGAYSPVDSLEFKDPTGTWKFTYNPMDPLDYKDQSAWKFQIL
The next test has as its target ETV1 (Homo sapiens, UniProt P50549 1-477). Particulars: protein: recombinant; tags: N-terminal GST; dsDNA, one strand shown. The method in brief: as §1

Chain of HSF1 (Q00613 whole entry): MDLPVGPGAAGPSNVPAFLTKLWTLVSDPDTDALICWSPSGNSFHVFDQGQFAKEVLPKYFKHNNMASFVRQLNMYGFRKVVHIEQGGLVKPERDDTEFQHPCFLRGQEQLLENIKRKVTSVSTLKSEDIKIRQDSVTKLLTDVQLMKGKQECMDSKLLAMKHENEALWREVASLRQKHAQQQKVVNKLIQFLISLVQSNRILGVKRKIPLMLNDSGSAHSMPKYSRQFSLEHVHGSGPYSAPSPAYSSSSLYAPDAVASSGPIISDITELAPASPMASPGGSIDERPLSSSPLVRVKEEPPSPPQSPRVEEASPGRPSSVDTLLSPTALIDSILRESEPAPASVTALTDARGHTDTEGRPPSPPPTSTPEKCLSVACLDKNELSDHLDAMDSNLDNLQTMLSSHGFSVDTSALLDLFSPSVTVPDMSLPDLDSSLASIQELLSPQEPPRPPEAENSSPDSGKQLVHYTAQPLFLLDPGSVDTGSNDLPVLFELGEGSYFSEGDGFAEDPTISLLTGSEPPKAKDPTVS
Chain of ETV5 (P41161 whole entry): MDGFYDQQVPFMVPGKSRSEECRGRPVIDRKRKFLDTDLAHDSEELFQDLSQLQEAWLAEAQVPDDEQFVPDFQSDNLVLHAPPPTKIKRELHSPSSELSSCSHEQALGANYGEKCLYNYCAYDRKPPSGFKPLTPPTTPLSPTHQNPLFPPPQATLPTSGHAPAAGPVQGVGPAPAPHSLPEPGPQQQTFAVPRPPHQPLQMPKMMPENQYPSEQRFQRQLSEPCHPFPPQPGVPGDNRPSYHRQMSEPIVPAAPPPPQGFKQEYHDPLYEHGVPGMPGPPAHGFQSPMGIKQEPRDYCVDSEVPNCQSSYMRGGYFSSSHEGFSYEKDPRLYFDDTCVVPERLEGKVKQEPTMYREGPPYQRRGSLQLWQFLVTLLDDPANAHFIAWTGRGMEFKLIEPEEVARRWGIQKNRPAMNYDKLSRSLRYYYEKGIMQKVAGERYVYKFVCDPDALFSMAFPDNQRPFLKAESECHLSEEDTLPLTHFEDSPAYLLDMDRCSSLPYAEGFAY
Chain of ETV1 (P50549 whole entry): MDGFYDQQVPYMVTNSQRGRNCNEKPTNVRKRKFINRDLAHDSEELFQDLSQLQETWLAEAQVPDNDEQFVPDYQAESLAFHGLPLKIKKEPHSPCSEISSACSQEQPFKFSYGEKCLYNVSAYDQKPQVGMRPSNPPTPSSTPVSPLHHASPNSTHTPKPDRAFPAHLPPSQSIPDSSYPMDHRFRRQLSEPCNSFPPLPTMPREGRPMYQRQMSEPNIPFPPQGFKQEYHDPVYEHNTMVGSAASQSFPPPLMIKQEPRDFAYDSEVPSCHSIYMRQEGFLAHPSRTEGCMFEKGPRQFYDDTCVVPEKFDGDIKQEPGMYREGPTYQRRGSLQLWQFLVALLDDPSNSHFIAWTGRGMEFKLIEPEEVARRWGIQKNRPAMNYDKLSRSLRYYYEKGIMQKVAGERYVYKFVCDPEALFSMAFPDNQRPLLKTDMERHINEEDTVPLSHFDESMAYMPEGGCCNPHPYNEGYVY
Chain of ELF4 (Q99607 whole entry): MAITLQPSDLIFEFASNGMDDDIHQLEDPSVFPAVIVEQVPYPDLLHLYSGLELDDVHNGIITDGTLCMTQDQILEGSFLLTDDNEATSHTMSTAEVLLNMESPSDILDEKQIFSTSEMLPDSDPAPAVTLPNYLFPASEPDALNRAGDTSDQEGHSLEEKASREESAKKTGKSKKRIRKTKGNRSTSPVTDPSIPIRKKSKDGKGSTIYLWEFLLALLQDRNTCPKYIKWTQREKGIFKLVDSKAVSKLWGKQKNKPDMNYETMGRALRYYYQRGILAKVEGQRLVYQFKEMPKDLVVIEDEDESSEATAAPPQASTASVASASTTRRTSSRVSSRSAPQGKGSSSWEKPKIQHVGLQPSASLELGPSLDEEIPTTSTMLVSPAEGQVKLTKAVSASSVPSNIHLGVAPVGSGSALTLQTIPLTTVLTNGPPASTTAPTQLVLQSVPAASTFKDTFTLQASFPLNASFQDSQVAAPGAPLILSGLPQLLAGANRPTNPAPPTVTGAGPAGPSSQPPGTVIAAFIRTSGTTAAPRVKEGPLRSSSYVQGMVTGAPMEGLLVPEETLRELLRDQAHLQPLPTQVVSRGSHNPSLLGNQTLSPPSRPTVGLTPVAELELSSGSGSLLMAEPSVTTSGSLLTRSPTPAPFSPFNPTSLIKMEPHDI

As for CATGAT, the binding signal is 1.15 fold enrichment (6-mer frequency, TF over GST control) with FLI1; 1.06 fold enrichment (6-mer frequency, TF over GST control) in the test with ELK1; 1.19 fold enrichment (6-mer frequency, TF over GST control) in the test with GABPA; 1.03 fold enrichment (6-mer frequency, TF over GST control) with ERG; 1.09 fold enrichment (6-mer frequency, TF over GST control) in the test with ELF1; 1.09 fold enrichment (6-mer frequency, TF over GST control) with EHF. For the same sequence, the binding signal is 1.03 fold enrichment (6-mer frequency, TF over GST control) in the test with SPI1; 1.04 fold enrichment (6-mer frequency, TF over GST control) with SPIB; 1.19 fold enrichment (6-mer frequency, TF over GST control) in the test with ELK3; 1.06 fold enrichment (6-mer frequency, TF over GST control) with FEV; 1.08 fold enrichment (6-mer frequency, TF over GST control) in the test with ETV5; 1.1 fold enrichment (6-mer frequency, TF over GST control) in the test with HSF1. For the same sequence, the binding signal is 1.14 fold enrichment (6-mer frequency, TF over GST control) with SPIC; 1.17 fold enrichment (6-mer frequency, TF over GST control) in the test with ELF4; 1.13 fold enrichment (6-mer frequency, TF over GST control) with ELK4; 1.08 fold enrichment (6-mer frequency, TF over GST control) with ELF3; 1.17 fold enrichment (6-mer frequency, TF over GST control) in the test with CRX; 1.07 fold enrichment (6-mer frequency, TF over GST control) in the test with ETV1.
